# KB-3-1 cytotox = qHTS assay for MDR1-selective chemotherapeutics: Primary screen using the parental adenocarcinoma cell KB-3-1. KB-3-1 viability, CellTiter-Glo ATP luminescence, 72 h. Potency, µM (doses to about 46.1 µM), most hits filed as cytotoxic. 400,000 compounds, 1.4% hits. AID 1347075, 2019; also: potency is read from the fitted curve at half-maximal effect; % is scaled to controls: 0 for no effect and ±100 for the full control effect; nearly all actives have a fitted effect of over 60% in size
#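 Cytotoxicity measured as CellTiter-Glo luminescence after 72 h at 37 C. Compound titrations were pinned onto drug-naive KB-3-1 parental adenocarcinoma cells grown in DMEM with 10% FBS, and normalized data fitted to concentration-response curves.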
# Giardia kill = Small Molecules that selectively kill Giardia lamblia: qHTS; Giardia lamblia trophozoite viability; activity change, % at 7.66 µM, hits read low; 340,000 compounds, 0.15% hits; AID 540267, 2011; in the data active = activity change below about -80%; inconclusive = between about -30% and that limit;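 also: parasites exposed to compound for two days anaerobically before the ATP read; % is scaled to controls: 0 for no effect and ±100 for the full control effect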
#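 Anaerobic 48 hrs incubation at 37 deg C of 100 trophozoites/well with test compounds; ATPLite 1-Step luminescence, 15-30 min RT, reports cellular ATP as viability.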
# SW480 rerep = A quantitative high throughput screen for small molecules that induce DNA re-replication in SW480 colon adenocarcinoma cells. SW480 DNA re-replication, Hoechst DNA content imaging, 48 h. Potency, µM (series often up to 46.1 µM), for inactives: at the top dose re-replication activation, usual class: activators. 340,000 compounds, 1.8% hits; also: potency is read from the fitted curve at half-maximal effect; % of control where 0% means no effect; nearly all actives have a fitted effect of over 55% in size
#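 Per well, 250 cells were exposed to pinned compound for 48 hr. Nuclear DNA was visualised with Hoechst (40 min, 37 C) and total object intensity recorded by fluorescence scanning.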
# KB-V1 cytotox = qHTS assay for MDR1-selective chemotherapeutics: Primary screen using the drug-selected MDR subline cells KB-V1; KB-V1 MDR cells viability, CellTiter-Glo, 72 h; Potency, µM (top dose mostly 46.1 µM), actives largely listed as cytotoxic; 400,000 compounds, 3.4% hits; also: potency is read from the fitted curve at half-maximal effect; % is scaled to controls: 0 for no effect and ±100 for the full control effect; nearly all actives have a fitted effect of over 60% in size
#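 KB-V1, DMEM (no phenol red) + 10% FBS; cpd pin-transferred, titration series; 72 h, 37 degrees C; CellTiter-Glo, luminescence. Data normalized, curve-fit.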
# ASM inhibitor = Inhibitors of Secretory Acid Sphingomyelinase (S-ASM): qHTS; Sphingomyelin phosphodiesterase (Homo sapiens), P17405; placental ASM, HMU-PC fluorogenic substrate, 60 min; Potency, µM (series often up to 57.5 µM), without a hit: at the highest dose activity change, negative = inhibition, actives largely listed as inhibitors; 340,000 compounds, 0.006% hits; AID 504937, 2011; also: potency is read from the fitted curve at half-maximal effect
# Target sequence (P17405 47-631 limits assumed): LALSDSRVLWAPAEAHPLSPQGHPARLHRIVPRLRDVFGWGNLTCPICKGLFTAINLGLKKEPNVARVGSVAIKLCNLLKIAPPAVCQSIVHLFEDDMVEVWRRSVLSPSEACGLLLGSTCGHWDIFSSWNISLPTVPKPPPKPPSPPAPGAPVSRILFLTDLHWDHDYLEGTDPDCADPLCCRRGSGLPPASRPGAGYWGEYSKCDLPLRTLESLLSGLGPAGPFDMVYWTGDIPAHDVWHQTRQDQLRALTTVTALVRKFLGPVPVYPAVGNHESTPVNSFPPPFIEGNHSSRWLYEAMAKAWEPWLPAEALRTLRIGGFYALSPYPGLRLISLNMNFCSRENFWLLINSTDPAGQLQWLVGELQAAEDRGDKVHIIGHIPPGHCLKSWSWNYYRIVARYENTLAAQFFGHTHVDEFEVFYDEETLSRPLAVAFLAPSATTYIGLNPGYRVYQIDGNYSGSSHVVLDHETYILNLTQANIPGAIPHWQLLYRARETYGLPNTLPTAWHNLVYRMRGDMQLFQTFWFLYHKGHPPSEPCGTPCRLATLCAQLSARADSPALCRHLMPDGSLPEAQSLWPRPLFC
#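 HMU-PC0 cleavage (9 uM final) by human placental ASM, 60 min at 37 °C following 10 min compound exposure at RT; stopped at pH 10, fluorescence Ex 386/Em 447 nm.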
# MCF10A rereplic = A quantitative high throughput screen for small molecules that induce DNA re-replication in MCF 10a normal breast cells; Potency, µM (highest dose often 46.1 µM), without a hit: at the highest dose activity, positive = re-replication, hits mostly activators; MCF 10A DNA re-replication, Hoechst nuclear intensity, 48 h; 350,000 compounds, 2.9% hits; also: potency is read from the fitted curve at half-maximal effect; % of control where 0% means no effect; nearly all actives have a fitted effect of over 50% in size
# Starred values were filed as active, the others as inactive; i = inactive; ? = inconclusive; · = no result shown; [ ] = dose if it differs, or a comment. Hits are enriched below; roughly 6.9% of the tested compounds scored in any of these assays. Unless noted, calls follow the shape of the dose curve; as a rule, active = well fitted curve in the direction sought with a large enough effect; inconclusive = small, poorly fitted or top-dose-only effect, or another doubt; inactive = no such curve, though single readings can be large; an effect the other way counts as inactive or inconclusive.
SMILES,KB-3-1 cytotox,Giardia kill,SW480 rerep,KB-V1 cytotox,ASM inhibitor,MCF10A rereplic
CCc1cccc(C)c1NC(=O)CCCSc1nc2ccccc2s1,i,8.7,-2.8%,?,-1.0%,?
Cc1cccc(C)c1NC(=O)CCCSc1nnc(-c2ccc(Cl)cc2)n1-c1ccccc1,4.11µM*,2.9,?,2.91µM*,-9.7%,?
N#Cc1ccccc1NC(=O)c1ccc2c(Cl)c3c(nc2c1)CCCC3,i,-13.9,-1.4%,8.2µM*,-13.9%,1.3%
CNC(=S)N(CCc1c(C)[nH]c2ccc(C)cc12)Cc1cccs1,i,12.6,29.6%,?,-3.8%,3.66µM*
Cc1ccc(C)c(NC(=O)CSc2nnc(-c3ccccc3)o2)c1,i,9.6,-9.1%,i,-0.7%,-3.8%
COc1ccc(C(=O)Nc2ccc(-c3cc(C(F)(F)F)nn3-c3ccccc3)cc2)cc1OC,i,·,·,i,·,·
O=C1/C(=C/c2ccc(C(=O)O)cc2)CCC/C1=C\c1ccc(C(=O)O)cc1,i,1.2,-10.9%,i,-1.8%,4.6%
FC(F)(F)c1cccc(Sc2cc(C(F)(F)F)nc(-c3ccccn3)n2)c1,?,-14.0,-11.2%,16.4µM*,-12.0%,-180.3%[0.0737 µM]
c1ccc(NCc2cccnc2)cc1,i,3.0,-3.8%,i,3.4%,-4.8%
Cc1ccc(N2C(=O)CSC23C(=O)N(CC(=O)NC2CCCCC2)c2ccccc23)cc1 (centres undefined),i,·,·,18.4µM*,·,·
O=C1CCC(C(=O)OCC(=O)N2N=C3/C(=C/c4ccccc4)CCCC3C2c2ccccc2)N1 (centres undefined),20.6µM*,21.4,-2.4%,?,-8.1%,23.0%
CS(=O)(=O)Nc1cccc(C(=O)CC2(O)C(=O)Nc3ccc(Br)cc32)c1 (centres undefined),i,-19.5,?,i,-2.9%,8.2µM*
COc1c2ccccc2nc2ccccc12,i,11.6,23.1µM*,i,i,?
CCCCNC(=O)Cn1c(SCc2cccc(C)c2)nc2ccncc21,i,?,·,i,·,·
Cc1cccc2cc(/C=N/NC(=O)CN3CCOCC3)c(Cl)nc12,i,12.2,-4.8%,18.4µM*,-1.7%,-0.6%
COC(=O)c1cc(Cc2ccc(N)c(C(=O)OC)c2)ccc1N,?,-1.7,2.2%,20.6µM*,213.3%,4.2%
Cc1ccc(-c2csc(=Nc3ccccc3)n2Cc2ccc3c(c2)OCO3)cc1C,i,·,·,i,·,·
CCN(C(=O)CCc1nc(-c2ccc(OC)cc2)no1)c1cc(OC)ccc1OC,?,8.0,0.3%,16.4µM*,-10.3%,-13.7%
CCC12CCC3c4ccc(O)cc4CCC3C1CC(O)C2O (centres undefined),i,1.9,?,i,-1.0%,18.4µM*
COc1ccc(C(=O)Nc2sc3c(c2C#N)CCN(C(C)=O)C3)cc1,8.2µM*,-2.5,23.1µM*,?,-1.3%,23.1µM*
CS(=O)(=O)Nc1cccc(C(=O)CC2(O)C(=O)Nc3ccccc32)c1 (centres undefined),i,-20.4,-14.0%,i,-1.2%,2.0%
COc1ccccc1NC(=O)c1ccccc1NC(=O)c1ccccc1,i,·,·,i,·,·
COc1cc2sc(-c3ccc(S(C)(=O)=O)cc3)c(-c3ccc4c(c3)OCO4)c2cc1OC,i,?,-0.9%,i,369.2%,?
N#CN=CN1CC=C(c2ccc(Cl)cc2)CC1,9.2µM*,·,·,2.31µM*,·,·
O=C(Cc1ccc(Cl)cc1)Nc1cccnc1Cl,i,·,·,i,·,·
SMILES,KB-3-1 cytotox,Giardia kill,SW480 rerep,KB-V1 cytotox,ASM inhibitor,MCF10A rereplic
Cc1ccc2nc3c(cc(C(=O)NC4CCCCC4)c(=N)n3C3CCCCC3)c(=O)n2c1,?,-25.5,18.4µM*,?,224.2%,?
Cn1c(=O)c2c(nc(NCCc3ccccc3)n2Cc2cccc(Br)c2)n(C)c1=O,i,·,·,?,·,·
O=C(Nc1ccc2c(c1)OCO2)N1CCN(c2cccc(C(F)(F)F)c2)CC1,i,-2.0,-0.5%,i,-7.5%,16.7%
CN(C)/C=C1/OC(=O)C(C#N)=C1c1ccc(Cl)cc1,i,-15.5,?,i,151.5%,18.4µM*
CC(=O)c1c2c3c(c(Br)ccc3n(C)c1=O)C(=O)c1ccccc1-2,i,-29.3,-0.7%,?,-13.2%,15.3%
O=C(CCS(=O)(=O)c1ccccc1)OCc1ccc([N+](=O)[O-])cc1,i,?,1.5%,i,-1.7%,0.0%
Cn1c(=O)c2c(nc(Sc3ncccn3)n2Cc2ccc(Cl)cc2)n(C)c1=O,i,1.6,-1.3%,i,-2.2%,7.4%
CC(=O)c1sc(-c2ccc(Cl)cc2)nc1C,i,5.5,-7.4%,?,-2.6%,-0.5%
O=c1oc2ccccc2cc1-c1cn2cc(Cc3ccc(Br)cc3)sc2n1,?,·,·,i,·,·
CN(CC(=O)Nc1ccc2c(c1)OCCO2)S(=O)(=O)c1ccc(Br)s1,i,-5.3,-3.6%,i,-3.3%,24.9%
COCCCNC(=S)N/N=C/c1ccc(OC)c(Br)c1,i,20.0,3.26µM*,i,0.8%,29.3%
COc1ccc(-c2cc(-c3nnc(COC(=O)CC4CCCC4)o3)c3ccccc3n2)cc1OC,i,-2.2,?,i,76.5%,14.6µM*
O=C(N/C(=C\c1ccccc1)C(=O)N1CCN(CCO)CC1)c1ccccc1,i,-5.4,2.1%,i,7.8%,-11.4%
CCOC(=O)N1CCN(C(=S)Nc2cccc(C)c2)CC1,i,2.8,-13.5%,18.4µM*,2.8%,6.5%
Cc1ccc(C)c(N2CCN(C(=O)CCCOc3cc(=O)n(C)c4ccccc34)CC2)c1,?,3.0,?,8.2µM*,-15.7%,?
CC(C)=C1C2CCC1C1C(=O)N(CCc3ccccc3)C(=O)C21 (centres undefined),i,-22.7,-118.3%,10.3µM*,0.6%,21.5%
CSc1nc(Nc2ccc(C)cc2C)cc(-c2ccccc2)n1,i,·,·,i,·,·
O=Cc1cccc(C=O)c1,i,·,·,i,·,·

# Bioassay records deposited in PubChem by National Center for Advancing Translational Sciences (NCATS).
